Screening results as filed in PubChem BioAssay.
This is a sample that favours compounds with a hit; in the whole collection about 7.9% have one here.
FMDV inh: High Throughput Screening for Foot and Mouth Disease Virus Antivirals | Potency, µM (series often up to 57.9 µM), actives largely listed as inhibitors | hit rate 1.2% among 410,000 | FMDV antiviral cell-based qHTS; calls by dose curve; tested in HEK293T cells; note: read-out not given here; nearly all actives have a fitted effect of over 45% in size
LASV entry inh: qHTS for Inhibitors of binding or entry into cells for Lassa Virus; Lassa virus pseudotype entry inhibition, cell reporter; AID 540256, 2011; Potency, µM (highest dose often 37.9 µM), actives largely listed as inhibitors; hit rate 1.2% among 300,000; calls by dose curve; tested in HEK293 cells; note: nearly all actives have a fitted effect of over 50% in size
HCMV antiviral: qHTS Assay for inhibitors of the human cytomegalovirus (HCMV). HFF cells, HCMV-luciferase reporter, 72 h; active compounds read low. activity change, negative = inhibition, % at 57.5 µM. hit rate 4.5% among 410,000. AID 1259415, 2018; in the data active = activity change below about -60%; inconclusive = no clear call, values can overlap the other calls; inactive = above about -39%
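Steps: HFFs plated, 16 h 37C; compounds added; HCMV-luciferase added to MOI 1 PFU/cell; 72 h 37C; OneGlo reagent, 5 min room temperature; luminescence read, normalized to controls.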
HCV inh: qHTS Assay for Inhibitors of Hepatitis C Virus (HCV) | Potency, µM (highest dose often 41.8 µM), hits mostly inhibitors | Huh7.5.1 HCVcc-Cre infection, luciferase reporter, 44 h | hit rate 3.4% among 340,000; active = well fitted inhibition curve with a large enough effect; inconclusive = small, poorly fitted or top-dose-only effect, or another doubt; inactive = no such curve, though single readings can be large or run the other way
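Cells seeded at 1,000/well and cultured 4 h, then compounds added followed by HCVcc-Cre virus (~0.5 moi). After 44 h further culture, luciferase substrate was added, plates held 15 min at room temperature, and luminescence read for 15 sec.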
Marburg entry inh: qHTS for inhibitors of binding or entry into cells for Marburg Virus; Potency, µM (titrated, usually from 37.8 µM), actives largely listed as inhibitors; Marburg virus pseudotyped entry inhibition, cell reporter; AID 540276, 2011; hit rate 1.8% among 300,000; calls by dose curve; tested in HEK293 cells
Each line names hits and unclear results; the compound was inactive in the other large screens; ! = a repeat was not active.

Cc1cc(C)n(-c2nc(NCCN(C)C)c3c4c(sc3n2)COC(C)(C)C4)n1	LASV entry inh 13µM, HCMV antiviral inconclusive, HCV inh inconclusive, Marburg entry inh 7.1µM
O=C(NC1CCCCCC1)C1CCN(c2nc3ccccc3o2)CC1	FMDV inh inconclusive, HCMV antiviral -74 (no result: LASV entry inh)
Cc1cccc(C(=O)N(Cc2nc3ccccc3c(=O)[nH]2)C2CCCC2)c1	LASV entry inh inconclusive, Marburg entry inh inconclusive
COc1ccc(/C=C/C(=O)Nc2ccc(Cl)cc2Cl)cc1	none (no result: HCV inh, Marburg entry inh)
Cc1ccc(NC(=S)/N=C(\N)Nc2nc(C)c3ccccc3n2)cc1C	HCV inh 11.2µM, Marburg entry inh inconclusive
CCOCCCNC(=O)/C(C#N)=C/c1ccc(-c2ccc(S(=O)(=O)N3CCOCC3)cc2)o1	LASV entry inh inconclusive, HCV inh inconclusive, Marburg entry inh inconclusive (no result: HCMV antiviral)
Cc1ccc(C)c(SCC(=O)OC/C(O)=C(\C#N)c2nc3ccccc3[nH]2)c1	HCMV antiviral -101.7, Marburg entry inh inconclusive
CCOc1ccc(C(C)=O)cc1COC(=O)CNC(=O)C12CC3CC(CC(C3)C1)C2	none
CCC1CN(CC(=O)NC(c2ccccn2)C(F)(F)F)Cc2cc(OC)ccc2O1 (stereo not given)	none (no result: LASV entry inh, HCMV antiviral, HCV inh, Marburg entry inh)
CCOC(=O)c1cnc2ccc(C)cc2c1Sc1ccccc1	HCMV antiviral inconclusive, HCV inh inconclusive
Cc1ccccc1C(=O)c1cccn1CC(=O)NCCCc1ccccc1	none (no result: LASV entry inh, Marburg entry inh)
CCNC(=O)C1(C)CCN1C(=O)CCc1cccc(Cl)c1 (stereo not given)	none (no result: LASV entry inh, HCV inh, Marburg entry inh)
COc1ccc(CNc2ncnc3ccc(-c4cccc(C#N)c4)cc23)c(OC)c1	none (no result: LASV entry inh, HCMV antiviral, HCV inh, Marburg entry inh)
COC(=O)/C(=C1/Oc2ccc(C(C)(C)C)cc2S1)C(F)(F)F	HCMV antiviral inconclusive
Cc1nnsc1C(=O)N1CCCC(N2CCN(c3cccc(C(F)(F)F)c3)CC2)C1 (stereo not given)	HCMV antiviral -61 (no result: LASV entry inh, Marburg entry inh)
Cc1ccc(NC(=O)COc2coc(CN3CCc4ccccc43)cc2=O)cc1Cl	LASV entry inh inconclusive, HCV inh inconclusive
Cc1ccc(OCCn2cc(/C(N)=N/O)c3ccccc32)cc1C	FMDV inh inconclusive, HCV inh inconclusive
O=C(N[C@H]1CC[C@@H](CCNS(=O)(=O)c2ccccc2Cl)O[C@@H]1CO)c1ccccc1	none (no result: LASV entry inh, HCV inh, Marburg entry inh)
Nc1nc(Nc2cccc3ccccc23)nc(C2CCCC2=O)n1 (stereo not given)	none (no result: FMDV inh, LASV entry inh, HCV inh, Marburg entry inh)
COc1ccc(C(=O)Cc2cc(OC)c(OC)cc2C(=O)c2ccccc2F)cc1OC	HCV inh 10µM (no result: LASV entry inh, Marburg entry inh)
CC(C)N1CCC(N2CCN(C/C=C/c3ccc(F)cc3)CC2CCO)CC1 (stereo not given)	LASV entry inh inconclusive, HCV inh 10µM, Marburg entry inh inconclusive
CCN(C(=O)c1ccc(N2CC3CC(C2)c2cccc(=O)n2C3)c(NC(=O)c2ccncc2)c1)c1cccc(C)c1 (stereo not given)	HCMV antiviral -74.5 (no result: LASV entry inh, Marburg entry inh)
N#CC(C#N)=c1ccc2c(c1)N1C3=C(CCCC3)CC3CCCCC31N=2 (stereo not given)	FMDV inh 39.8µM, HCMV antiviral -95.5
Cc1c(Cc2ccccc2)c(=O)oc2cc(OCC(=O)N[C@@H](Cc3ccccc3)C(=O)O)ccc12	none (no result: LASV entry inh, Marburg entry inh)
Cc1ccc(NC(=S)Nc2ccc(OC(F)F)c(Cl)c2)cc1F	HCMV antiviral inconclusive, HCV inh 13µM
COc1ccc2c(c1)CCc1c(C(=O)Nc3c(C)nn(Cc4ccccc4C)c3C)noc1-2	FMDV inh inconclusive, LASV entry inh inconclusive, HCMV antiviral -66.2, Marburg entry inh inconclusive (no result: HCV inh)
O=C(OCCc1cc2ccccc2c(=O)o1)c1ccccc1C(F)(F)F	HCV inh 22µM (no result: LASV entry inh, Marburg entry inh)
CCc1nn(C(C)C(=O)NCCN2CCCCCC2)c(=O)c2cc3occc3n12 (stereo not given)	HCV inh inconclusive, Marburg entry inh inconclusive
CCOC(=O)C1CCCN(C(=O)c2ccc3c(=O)n(Cc4ccccc4OC)c(=S)[nH]c3c2)C1 (stereo not given)	HCMV antiviral -93.9, HCV inh inconclusive (no result: LASV entry inh, Marburg entry inh)
C[C@@H](c1ccccc1)N1C(=O)[C@@H]2[C@H]3[C@H](O)[C@H](O)CC(=NNC(=O)OCc4ccccc4)[C@@H]3CC[C@H]2C1=O	none (no result: FMDV inh, LASV entry inh, HCMV antiviral, HCV inh)
Cc1ccc(C(C)NC(=O)/C(C#N)=C\c2c(C)[nH]c3ccccc23)cc1 (stereo not given)	HCMV antiviral -61, Marburg entry inh inconclusive
CCCCc1ccc(NC(=O)CSc2nc3ccccc3nc2N2CCOCC2)cc1	Marburg entry inh inconclusive (no result: HCV inh)
O/N=C/c1ccccc1OCc1ccc(Cl)cc1	LASV entry inh inconclusive, HCV inh inconclusive
Cc1ccccc1-c1noc(CSc2nc(-c3ccc(F)cc3)cc(=O)[nH]2)n1	none (no result: HCV inh, Marburg entry inh)
C[C@H]1CCCC(=O)CCC/C=C/c2cc(O)cc(O)c2C(=O)O1	FMDV inh inconclusive, HCMV antiviral -99 (no result: LASV entry inh)
COc1cccc(/C=C/C(=O)NNC(=O)c2ccco2)c1OC	none (no result: LASV entry inh, Marburg entry inh)
Cc1cc(C)n(CC(=O)NNC(=O)CCNC(=O)c2ccccc2Cl)n1	none
c1ccc2c(CCNc3ncnc4nc[nH]c34)c[nH]c2c1	FMDV inh inconclusive, LASV entry inh inconclusive, HCMV antiviral inconclusive, HCV inh 7.1µM
COc1ccc(C(=O)Nc2ccc(C(=O)N3CCOCC3)cc2)cc1OC	none (no result: LASV entry inh)
COc1cccc(Cn2c(=O)c(-c3cccs3)nc3cncnc32)c1	none (no result: LASV entry inh, HCMV antiviral, HCV inh, Marburg entry inh)
O=C(Nc1ccc(C(F)(F)F)cc1)c1cccnc1N1CCOCC1	Marburg entry inh inconclusive
C=CCc1c(C)nc2nc(SCC(=O)Nc3cccc(Cl)c3)nn2c1C	FMDV inh inconclusive, HCMV antiviral inconclusive (no result: HCV inh, Marburg entry inh)
COc1ccc(C2=NS(=O)(=O)N(C)C(C(=O)Nc3ccc4c(c3)OCO4)=C2)cc1OC	FMDV inh inconclusive, HCV inh 13µM (no result: LASV entry inh, Marburg entry inh)
Cc1cccc(C(=O)OCC(=O)N2CCCCCC2)c1	LASV entry inh inconclusive
CC(=O)c1ccc(Nc2nc(=O)c3cccnc3s2)cc1	LASV entry inh inconclusive, Marburg entry inh inconclusive
Cc1ccc(S(=O)(=O)Nc2ccc(NC(=O)c3c(F)c(F)c(F)c(F)c3F)cc2)cc1	HCV inh 13µM (no result: LASV entry inh, Marburg entry inh)
O=C(CCl)c1cc2c3c(c1)CC(=O)N3CCC2	FMDV inh 22.4µM, Marburg entry inh inconclusive
COc1ccc(S(=O)(=O)N2CCN(C(=S)NCCc3ccccc3)CC2)cc1	Marburg entry inh inconclusive (no result: HCV inh)
C/C(=N\Nc1nc2ccccc2[nH]1)c1ccc([N+](=O)[O-])cc1	LASV entry inh inconclusive, HCV inh 10µM
Cc1cc(-c2ccccc2)n(-c2ccccc2)n1	none
COc1ccc(N2CCN(c3cc(C)c4cccc(C)c4n3)CC2)cc1	LASV entry inh inconclusive, HCMV antiviral -74, Marburg entry inh inconclusive
CN(C(=O)COC(=O)COc1ccc2ccccc2c1)c1ccccc1	none (no result: LASV entry inh, HCV inh, Marburg entry inh)
O=C(CCSc1nc(-c2ccco2)cc(C(F)(F)F)n1)NCc1ccccn1	HCV inh 11.2µM
